HP1b chromo inh: blocks HP1-beta chromodomain binding to methylated histone tails | AlphaScreen HP1-beta / biotin-H3K9me3 peptide binding | P83916 | actives 0.56% (n = 390,000) | Potency, µM (top dose mostly 114 µM), for inactives: top-dose activity change, negative = inhibition, most hits filed as inhibitors | AID 540317; also: nearly all actives have a fitted effect of over 70% in size
Target sequence (P83916 whole entry, looked up): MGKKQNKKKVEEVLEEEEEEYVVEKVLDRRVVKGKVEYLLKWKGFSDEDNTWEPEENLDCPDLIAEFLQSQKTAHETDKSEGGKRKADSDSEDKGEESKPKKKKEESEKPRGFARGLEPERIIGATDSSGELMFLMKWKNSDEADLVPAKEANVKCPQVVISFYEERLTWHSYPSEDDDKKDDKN
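AlphaScreen: HP1-beta (50 nM) preformed 30 min with biotin-H3(1-18)K9me3 peptide (50 nM) in PBS pH 7.4, 0.01% Tween-20. Compound added for 30 min at RT, then streptavidin donor/nickel chelate acceptor beads (10 ug/mL) for 30 min.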
G9a inh: inhibitors of human histone lysine methyltransferase G9a | Q96KQ7 | actives 8.8% (n = 350,000) | G9a H3K9 monomethylation, AlphaScreen, 2 h | Potency, µM (top dose mostly 102 µM), for inactives: top-dose activity, negative = inhibition, actives largely listed as inhibitors; also: % is scaled to controls: 0 for no effect and ±100 for the full control effect; nearly all actives have a fitted effect of over 75% in size
Target sequence (Q96KQ7 913-1193 limits assumed): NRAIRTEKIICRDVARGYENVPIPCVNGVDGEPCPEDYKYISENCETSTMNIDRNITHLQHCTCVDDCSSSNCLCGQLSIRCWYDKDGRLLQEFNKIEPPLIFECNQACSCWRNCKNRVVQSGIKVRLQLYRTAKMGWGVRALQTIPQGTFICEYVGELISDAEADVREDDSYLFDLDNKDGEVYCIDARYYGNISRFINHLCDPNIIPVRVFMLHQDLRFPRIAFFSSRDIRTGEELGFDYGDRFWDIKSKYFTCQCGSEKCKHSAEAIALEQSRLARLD
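Compounds were preincubated with 20 nM G9a for 15 min, after which biotinylated H3K9 peptide (500 nM) and SAM (20 uM) started a 2 h room-temperature reaction. Monomethylated product was quantified by antibody-based AlphaScreen chemiluminescence.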
BAZ2B block: blocks human BAZ2B; actives 4.4% (n = 360,000); Potency, µM (titrated, usually from 114 µM), for inactives: top-dose activity change, negative = inhibition, hits mostly inhibitors; AlphaScreen BAZ2B-H3K14Ac peptide displacement; also: % is scaled to controls: 0 for no effect and ±100 for the full control effect; nearly all actives have a fitted effect of over 60% in size
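AlphaScreen luminescence quantifies BAZ2B engagement of H3K14Ac peptide; the protein and biotinylated peptide are both at 50 nM final, buffer PBS pH 7.4 with 0.01% Tween-20, all steps at room temperature.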
JMJD2A Tudor inh: JMJD2A Tudor domain (human) inhibition; AlphaScreen JMJD2A-Tudor / H3K4me3 peptide binding; O75164; Potency, µM (doses to about 114 µM), for inactives: top-dose activity change, negative = inhibition, hits mostly inhibitors; AID 504339; actives 4.4% (n = 390,000); also: % is scaled to controls: 0 for no effect and ±100 for the full control effect; nearly all actives have a fitted effect of over 50% in size
GLS inhibitor: inhibitors of human glutaminase (GLS); Potency, µM (highest dose often 45.5 µM), for the others: at the highest dose activity change, negative = inhibition, hits mostly inhibitors; actives 0.21% (n = 410,000); GLS enzymatic activity, qHTS titration; O94925; AID 624170; also: % is scaled to controls: 0 for no effect and ±100 for the full control effect
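Compounds were pin-transferred onto hKGA, after which L-glutamine (1 mM solution) and a detection mix of glutamate oxidase, HRP and Amplex Red were added. Initial and 30 min RT fluorescence reads were collected.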
* = called active by the depositor; ? = inconclusive; . = not tested or not shown; [ ] = remark or other dose. Compounds with a hit are over-represented: about 10% of the library has one in this group of screens. Calls follow the shape of the dose curve; as a rule, active = well fitted curve in the direction sought with a large enough effect; inconclusive = small, poorly fitted or top-dose-only effect, or another doubt; inactive = no such curve, though single readings can be large; an effect the other way counts as inactive or inconclusive. Potency is read from the fitted curve at half-maximal effect.

SMILES | HP1b chromo inh | G9a inh | BAZ2B block | JMJD2A Tudor inh | GLS inhibitor
CCCCn1c(=O)[nH]c(=O)c2c1nc(-c1ccc([N+](=O)[O-])cc1)n2CC | 27.0% | ? | 19.8% | -2.7% | -10.3%
Cc1cccc(OCCn2c(S(=O)(=O)O)nc3ccccc32)c1 | 7.4% | . | -6.4% | -17.8% | 13.8%
COc1ccc(C=C2C(=O)c3ccccc3C2=O)cc1O | ? | 12.6µM* | 10µM* | ? | 2.7%
CC(C)Cc1ccc(S(=O)(=O)N2CCCC2)cc1 | 42.8% | 38.9%[59 µM] | 19.6% | 9.2% | -2.0%
COc1ccc(S(=O)(=O)N(c2onc(C)c2Cl)S(=O)(=O)c2ccc(OC)c(OC)c2)cc1OC | 31.8% | ? | 79.4µM* | 25.1µM* | 1.2%
C/C(=N\O)C(=O)NCCN(C)C | -2.9% | ? | -9.5% | 7.94µM* | 17.9%
Cc1ccccc1/C=C1\SC(=S)N(/N=C/c2cc([N+](=O)[O-])ccc2O)C1=O | -21.7% | 44.7µM* | 22.4µM* | ? | 0.0%
Cc1cc(NC(=O)CCN2CCN(CCO)CC2)ccc1Br | 13.6% | . | ? | -16.4% | 3.4%
N#CC1=C(N)Oc2c(oc(CO)cc2=O)C1c1cccs1 (centres undefined) | 16.3% | 44.7µM* | -0.8% | 28.2µM* | 35.2%
COc1ccccc1Nc1nc(-c2cccc(N3C(=O)c4ccccc4C3=O)c2)cs1 | 17.2% | 25.1µM* | -2.6% | -12.8% | -6.4%
COC(=O)c1ccc(N2NC(=O)/C(=C/c3ccc(-c4ccc(Cl)c(C(=O)O)c4)o3)C2=O)cc1 | ? | 17.8µM* | 50.1µM* | 56.2µM* | ?
CCn1cc(C(=O)O)c(=O)c2cc(F)c(N3CCN(C(=S)NC(=O)c4ccccc4Br)CC3)cc21 | -6.6% | 3.6% | 70.8µM* | -25.0% | 5.8%
O=C1c2ccccc2C(=O)c2c(NCCCN(CCO)CCO)cccc21 | 25.1µM* | 44.7µM* | 28.2µM* | 39.8µM* | 0.0%
CCCN(CCO)Cc1cccc(Cl)c1 | ? | ? | ? | 3.55µM* | 5.7%
Cc1ccc(S(=O)(=O)N2CCCOC2CNC(=O)C(=O)NCCCn2ccnc2)cc1 (centres undefined) | 21.4% | -27.3%[59 µM] | 50.1µM* | -23.2% | -15.7%
CC(=O)NCc1ccc2[nH]c(C)cc2c1 | 18.2% | ? | -6.9% | -7.6% | 11.5%
CCCCNC(=S)N/N=C/c1ccc(C#N)cc1 | ? | 34.6% | -20.9% | 89.1µM* | 8.5%
O=C(Cn1cnc2cc([N+](=O)[O-])ccc2c1=O)NC1CCS(=O)(=O)C1 (centres undefined) | 27.3% | 50.1µM* | ? | -17.5% | 3.8%
O=C1NC(=O)/C(=C/c2ccc(-c3cc(C(=O)O)ccc3Cl)o2)S1 | 15.3% | . | -11.6% | -18.9% | -21.3%
O=C(Cc1ccccc1)NC1(O)C(=O)c2ccccc2C1=O | 17.2% | ? | -17.2% | -3.4% | -2.5%
COc1ccc(N2CCN(CC(=O)Nc3ccc(C)c(C)c3)CC2)cc1 | -5.2% | ? | ? | ? | 25.2%
Cc1cc(C(F)(F)F)c2c(N)c(C(=O)Nc3cc(C)on3)sc2n1 | 35.1% | ? | -11.9% | -11.8% | 4.8%
O=C1/C(=C/c2cccc([N+](=O)[O-])c2)CCc2ccccc21 | -29.5% | ? | ? | ? | 6.1%
CN(c1ccccc1)c1ccc(/C=C/[N+](=O)[O-])cc1 | 10.1%[57 µM] | ? | -15.9% | ? | 0.1%
COc1ccc(N2CCN(S(=O)(=O)c3ccc(OC)c(C(=O)N4CCCCC4)c3)CC2)cc1 | ? | 44.7µM* | -24.0% | -25.4% | 7.4%
SMILES | HP1b chromo inh | G9a inh | BAZ2B block | JMJD2A Tudor inh | GLS inhibitor
CC1CCCCN1S(=O)(=O)c1ccc(C(=O)Nc2nnc(-c3ccco3)o2)cc1 (centres undefined) | 26.8% | . | 89.1µM* | -10.3% | 14.3%
N#Cc1c(-c2ccco2)cc(-c2cccnc2)nc1N | 49.0% | 35.5µM* | ? | -15.0% | 5.4%
Cc1ccc(-c2nn(-c3ccccc3)cc2C=O)o1 | -6.5% | 39.8µM* | -12.2% | -35.2% | -2.8%
Cc1ccc(OCC(=O)OC2CCCN(C)C2)cc1 (centres undefined) | 31.7% | 0.9%[0.501 µM] | -4.2% | ? | -0.9%
COc1ccc(-n2c(C)cc(C(=O)CCl)c2C)cc1 | 0.3% | 56.2µM* | 44.7µM* | ? | -0.6%
Cn1cc(Br)c(C(=O)NNC(=O)c2ccc(Br)cc2)n1 | 17.0% | 6.2%[59 µM] | 3.0% | -23.1% | 18.9%
CCn1cc(C(=O)O)c(=O)c2cc(S(=O)(=O)N3CCCCCC3)ccc21 | 41.4% | . | 70.8µM* | -1.5% | -10.1%
Cn1c(N)c(C(=O)CN2CCc3ccccc3C2)c(=O)n(C)c1=O | 31.1% | 8.91µM* | -11.6% | 3.4% | -0.1%
CCOc1cc2[nH]c(=S)n(Cc3ccc(C(=O)NCC(OC)OC)cc3)c(=O)c2cc1OCC | 55.0% | -10.5% | 1.3% | 10.5% | .
CCc1ccc(/C=N/n2c(C3CCCCC3)n[nH]c2=S)cc1 | -14.0% | 31.6µM* | -38.5% | ? | -15.7%
Clc1cccc(Oc2cnns2)c1Cl | 24.4% | -2.3%[59 µM] | 11.0% | ? | ?
CCn1c(SCC(=O)Nc2cc(OC)ccc2OC)nc2c(c1=O)SCC2 | -18.8% | -28.3% | 79.4µM* | ? | -0.1%
O=C1Nc2ccccc2N=C(c2ccccc2)C1N1CCOCC1 (centres undefined) | 40.6% | 39.8µM* | 0.8% | -7.2% | -8.0%
Cc1ccc(C(C[N+](=O)[O-])c2c(C)[nH]n(-c3ccccc3)c2=O)cc1 (centres undefined) | 11.8% | ? | ? | -24.2% | 11.3%
CCc1nn(C)c(-c2n[nH]c(=S)n2N)c1Cl | 15.0% | ? | ? | 35.5µM* | 15.3%
COc1cccc(CN2CCN(C(=O)c3cccc4ccccc34)CC2)c1OC | 20µM* | ? | 56.2µM* | 3.98µM* | 2.1%
Cc1cc(C)cc(Nc2nnc(-n3nc(C)cc3C)c3ccccc23)c1 | 38.3% | 0.9%[59 µM] | -0.7% | -3.8% | 1.3%
CCN(CCO)Cc1csc2ccccc12 | 63.6% | -16.9%[59 µM] | 4.6% | 2.1% | 3.9%
Cc1cc(C)n(-c2nc3ccccc3c(=O)n2OC2CCCCC2)n1 | 10.7% | 7.9% | 4.0% | -3.0% | 7.9%
CCc1nnc(NS(=O)(=O)c2ccc(NC(=S)NC(=O)c3ccc(Br)cc3)cc2)s1 | -21.1% | -19.6%[59 µM] | ? | ? | 22.9%
CSCC(=O)N1CCC(n2nccc2NC(=O)c2ccc3c(c2)OCO3)CC1 | 7.6% | 44.7µM* | 0.6% | ? | -0.2%
CCN1CCN(c2nc(C)nc3c2sc(=S)n3C)CC1 | -13.9% | 6.31µM* | -4.6% | ? | -10.8%
